Results taken from PubChem BioAssay (NCATS).
Results filed as inconclusive are left out. Active and inactive are the calls of the source. Calls follow the shape of the dose curve; as a rule, active = well fitted inhibition curve with a large enough effect; inconclusive = small, poorly fitted or top-dose-only effect; inactive = flat fitted curve, though single readings scatter.

molecular target: Calcium and integrin-binding protein 1 (Homo sapiens) (UniProt Q99828); experiment: Primary qHTS for Identification of Calcium Integrin Binding Protein 1 (CIB1) Competitor (AID 1508620); settings: CIB1-GST / FITC-alphaIIb peptide fluorescence polarization; series mostly up to 57.7 µM;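 also: GST tagged CIB1 binding a fluorescein labelled alphaIIb integrin peptide tracer; top concentration of the series differs between compounds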
Sequence (Q99828 whole entry, looked up): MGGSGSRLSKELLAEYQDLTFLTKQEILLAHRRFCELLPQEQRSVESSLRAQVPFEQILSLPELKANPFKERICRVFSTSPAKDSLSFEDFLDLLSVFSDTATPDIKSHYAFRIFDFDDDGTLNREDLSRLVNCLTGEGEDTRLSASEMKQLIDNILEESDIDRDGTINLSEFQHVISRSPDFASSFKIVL
Source text: Assay Provider: Ulhas P. Naik, PhD Sidney Kimmel Medical College Thomas Jefferson University, Philadelphia, PA Primary function of platelets is to maintain hemostasis. At the site of vascular injury, platelets adhere to adhesive proteins such as collagen and von Willebrand factor. Adherent platelets are activated and generate soluble platelet agonists such as thrombin, ADP and thromboxane A2. Following exposure of circulating platelets to these agonists, results in platelet shape change, granule secretion and activation of platelet integrin alphaIIb-beta3. Ligand binding to activated integrin alphaIIb-beta3 triggers outside-in signaling, leading to platelet aggregation, stabilization of platelet plug, and clot retraction. Upon atherosclerotic plaque rupture also causes platelet plug formation, which underlies a number of cardiovascular diseases such as myocardial infraction and stroke. A number of anti-platelet drugs such as aspirin, clopidogrel, prasugrel, vorapaxar, and eptifibatide are currently available to prevent the thrombotic complications. However, these anti-platelet agents have several limitations including inherent variability in individual responses, developing resistance, and serious bleeding side effects. For these reasons they are not suitable for long-term protection. Based on the experiences with current anti-platelet drugs, it appears that the most useful therapeutic approach is to intersect the secondary responses such as integrin outside-in signaling or recruitment of platelets by TxA2 and secreted ADP. Compounds, which can largely preserve the primary hemostatic function of platelets but inhibit secondary response will be most desired therapeutic agents for treatment of cardiovascular disease. CIB1 is a calcium integrin binding protein, which specifically interact with the alphaIIb subunit of integrin alphaIIb-beta3. Binding of CIB1 to alphaIIb regulates the outside-in signaling in platelets, which is needed for thrombus stabilization and thrombus growth. […] Therefore, we propose that discovery of a small molecule that can prevent the association of CIB1 and alphaIIb-beta3 will be a potential anti-platelet agent that can block the thrombus formation without undue effect on hemostasis. Reference: [1] Naik MU, Nigam A, Manrai P, et al. CIB1 deficiency results in impaired thrombosis: the potential role of CIB1 in outside-in signaling through integrin alpha IIb beta 3. J Thromb Haemost.
PROTOCOL TABLES SEQUENCE No. (1, 2, 3, etc.); […] (e.g., Cells, Incubation, Reagent, etc.); VALUE and DESCRIPTION. 1; Reagent; 3 uL; Protein or buffer (4/3x) 2; Compound; 46 nL; Control inhibitor / compound library 3; Time; 15 min; Room temperature incubation 4; Reagent; 1 uL; Fluorescent labeled peptide (4x) 5; Time; 1000 rpm; Centrifuge 6; Time; 15 min; Room temperature incubation 7; Detection; Ex 480/ Em 540; ViewLux Fluorescence Read NOTES (numbers refer to sequence above) 1; Protein Mixture: C1B1-GST (final concentrations of 1 uM). […] 3; Room temperature incubation. 4; Fluorescent Labeled Peptide: FITC-aIIb (final concentration of 100 nM). Sequence of alphaIIb peptide: Acetyl-[…]-FITC (purity is 95.83%). 5; Centrifuge 1000 rpm (164 g) for 15 seconds. 6; Room temperature incubation. 7; ViewLux Fluorescent Polization Read: excitation = 480(20) / emission = 540(25) S and P; FITC Dichroic mirror.

Q: `C[C@]12CC[C@H](O)CC1=CC[C@@H]1[C@H]2CC[C@]2(C)C(c3cccnc3)=CC[C@H]12` was tested. Which outcome did it give?
A: inactive

Q: How did the outcome turn out when `COc1ccc(-c2oc3cc(OC)ccc3c2C(=O)c2ccc(C#N)cc2)cc1` was run?
A: inactive

Q: `Cc1c(CCOc2ccc(C(=O)O)cc2)c2cc(Cl)ccc2n1C(c1ccccc1)c1ccccc1` was tested. Which outcome did it give?
A: inactive

Q: For `N#CC[C@H](C1CCCC1)n1cc(-c2ncnc3[nH]ccc23)cn1`, which outcome is on record?
A: inactive

Q: How did the outcome turn out when `COc1cc2nccc(Oc3ccc(NC(=O)NC4CC4)c(Cl)c3)c2cc1C(N)=O` was run?
A: inactive

Q: For `NC(=O)c1cnccn1`, which outcome is on record?
A: inactive

Q: With `COc1ccc(-c2ccc3c(N4CCOCC4)nc(N4C[C@@H](C)O[C@@H](C)C4)nc3n2)cc1CO` as the compound, how does the outcome read?
A: inactive

Q: For `NC(=O)c1ccc(-c2nc(-c3ccc4c(c3)OCO4)c(-c3ccccn3)[nH]2)cc1`, which outcome is on record?
A: inactive

Q: How did the outcome turn out when `Nc1nc2c(ncn2COCCO)c(=O)[nH]1` was run?
A: inactive

Q: For `Oc1cccc(-c2nc(N3CCOCC3)c3oc4ncccc4c3n2)c1`, which outcome is on record?
A: inactive

Q: `CCC(=O)N[C@H]1CC[C@H](C(=O)N(C)c2ccc(-c3nc4ccccc4o3)cc2)C1` was tested. Which outcome did it give?
A: inactive

Q: How did the outcome turn out when `Cc1ccc(-n2nc(C(C)(C)C)cc2NC(=O)Nc2ccc(OCCN3CCOCC3)c3ccccc23)cc1` was run?
A: inactive

Q: With `O=C(O)COCCN1CCN(C(c2ccccc2)c2ccc(Cl)cc2)CC1` (stereo not given) as the compound, how does the outcome read?
A: inactive

Q: Which outcome does the source give for `Cc1ccc(NC(=O)c2cccc(C(C)(C)C#N)c2)cc1Nc1ccc2ncn(C)c(=O)c2c1` here?
A: inactive

Q: For `O=C(Nc1cccnc1)N1CCC(Cc2cccc(Oc3ccc(C(F)(F)F)cn3)c2)CC1`, which outcome is on record?
A: inactive

Q: For `COc1ccc(C2=N[C@H](c3ccc(Cl)cc3)[C@H](c3ccc(Cl)cc3)N2C(=O)N2CCNC(=O)C2)c(OC(C)C)c1`, which outcome is on record?
A: inactive

Q: How did the outcome turn out when `OCCC#Cc1nc(-c2ccc(F)cc2)c(-c2ccncc2)n1CCCc1ccccc1` was run?
A: inactive

Q: `CNC[C@H](O)c1cccc(O)c1` was tested. Which outcome did it give?
A: inactive

Q: `CCOc1cc(C(=O)Nc2ccc(Cl)c(-c3nc4ccccc4[nH]3)c2)cc(OCC)c1OCC` was tested. Which outcome did it give?
A: inactive

Q: How did the outcome turn out when `O=C1CCc2cc(OCCCCc3nnnn3C3CCCCC3)ccc2N1` was run?
A: inactive

Q: Which outcome does the source give for `O=C1[C@H](Cc2ccc(O)cc2)N2C(=O)CCN(C(=O)NCc3ccccc3)[C@H]2CN1Cc1cccc2ccccc12` here?
A: inactive

Q: How did the outcome turn out when `Cc1cnc(Nc2ccc(OCCN3CCCC3)cc2)nc1Nc1cccc(S(=O)(=O)NC(C)(C)C)c1` was run?
A: inactive

Q: With `CC1(C)Cc2c(-c3ccccc3)c(-c3ccc(Cl)cc3)c(CC(=O)O)n2C1` as the compound, how does the outcome read?
A: inactive

Q: With `Cn1cc(-c2ccc3nnc(C(F)(F)c4ccc5ncccc5c4)n3n2)cn1` as the compound, how does the outcome read?
A: inactive

Q: `CCC(C)n1ncn(-c2ccc(N3CCN(c4ccc(OC[C@H]5CO[C@](Cn6cncn6)(c6ccc(Cl)cc6Cl)O5)cc4)CC3)cc2)c1=O` (stereo not given in full) was tested. Which outcome did it give?
A: inactive

Q: For `CC(C)(C)NCC(O)c1ccc(O)c(CO)c1` (stereo not given), which outcome is on record?
A: inactive

Q: Which outcome does the source give for `Cc1ccccc1C(OCCN(C)C)c1ccccc1` (stereo not given) here?
A: inactive

Q: `O=c1ncn2nc(Sc3ccc(F)cc3F)ccc2c1-c1c(Cl)cccc1Cl` was tested. Which outcome did it give?
A: inactive

Q: Which outcome does the source give for `NNCCc1ccccc1` here?
A: inactive

Q: How did the outcome turn out when `CC(=O)NC(C)c1ccc(Oc2ccc(OC(C)C)cc2)cc1` (stereo not given) was run?
A: inactive

Q: With `CS(=O)(=O)c1ccc(C(=O)Nc2ccc(Cl)c(-c3ccccn3)c2)c(Cl)c1` as the compound, how does the outcome read?
A: inactive

Q: `NCCc1ccc(O)c(O)c1` was tested. Which outcome did it give?
A: inactive

Q: Which outcome does the source give for `O=C(c1cc(Cc2n[nH]c(=O)c3ccccc23)ccc1F)N1CCN(C(=O)C2CC2)CC1` here?
A: inactive

Q: For `CCOc1ccc(Cc2cc([C@@H]3O[C@H](CO)[C@@H](O)[C@H](O)[C@@H]3O)ccc2Cl)cc1`, which outcome is on record?
A: inactive

Q: Which outcome does the source give for `Cc1cc(C=c2sc3nc4ccccc4n3c2=O)c(C)n1-c1ccccc1` here?
A: inactive

Q: Which outcome does the source give for `Cn1c(=O)c(F)c(Nc2ccc(I)cc2F)c2c(=O)n(C[C@@H](O)CO)cnc21` here?
A: inactive

Q: For `CS(=O)(=O)c1cccc(CNc2nc(Nc3ccc4c(c3)CCC(=O)N4)ncc2C(F)(F)F)c1`, which outcome is on record?
A: inactive

Q: Which outcome does the source give for `O=NN(CCCl)C(=O)NCCCl` here?
A: inactive

Q: `NCCCC(N)(C(=O)O)C(F)F` (stereo not given) was tested. Which outcome did it give?
A: inactive

Q: With `CCOc1ccn(-c2ccc(F)cc2)c(=O)c1C(=O)Nc1ccc(Oc2ccnc(N)c2Cl)c(F)c1` as the compound, how does the outcome read?
A: inactive
